Source: the supplement of paper PMC11732987, “Enantioselective OTUD7B fragment discovery through chemoproteomics screening and high-throughput optimisation” (Communications Chemistry, 2025)

Columns and labels:
Assay in all cases: log2 ratio of Biotin-Ahx-Ub-VS probe labelling (fragment/DMSO); higher = less target engagement (more negative = stronger competition), active = hit call of the paper (q ≤ 0.05, log2 ratio ≤ -1)
Details in all cases: compound concentration: 200 uM; treatment time: 3 h
USP34 = USP34 (UniProt Q70CQ2)
Sequence of USP34 (Q70CQ2 whole entry, the tested form may be a part): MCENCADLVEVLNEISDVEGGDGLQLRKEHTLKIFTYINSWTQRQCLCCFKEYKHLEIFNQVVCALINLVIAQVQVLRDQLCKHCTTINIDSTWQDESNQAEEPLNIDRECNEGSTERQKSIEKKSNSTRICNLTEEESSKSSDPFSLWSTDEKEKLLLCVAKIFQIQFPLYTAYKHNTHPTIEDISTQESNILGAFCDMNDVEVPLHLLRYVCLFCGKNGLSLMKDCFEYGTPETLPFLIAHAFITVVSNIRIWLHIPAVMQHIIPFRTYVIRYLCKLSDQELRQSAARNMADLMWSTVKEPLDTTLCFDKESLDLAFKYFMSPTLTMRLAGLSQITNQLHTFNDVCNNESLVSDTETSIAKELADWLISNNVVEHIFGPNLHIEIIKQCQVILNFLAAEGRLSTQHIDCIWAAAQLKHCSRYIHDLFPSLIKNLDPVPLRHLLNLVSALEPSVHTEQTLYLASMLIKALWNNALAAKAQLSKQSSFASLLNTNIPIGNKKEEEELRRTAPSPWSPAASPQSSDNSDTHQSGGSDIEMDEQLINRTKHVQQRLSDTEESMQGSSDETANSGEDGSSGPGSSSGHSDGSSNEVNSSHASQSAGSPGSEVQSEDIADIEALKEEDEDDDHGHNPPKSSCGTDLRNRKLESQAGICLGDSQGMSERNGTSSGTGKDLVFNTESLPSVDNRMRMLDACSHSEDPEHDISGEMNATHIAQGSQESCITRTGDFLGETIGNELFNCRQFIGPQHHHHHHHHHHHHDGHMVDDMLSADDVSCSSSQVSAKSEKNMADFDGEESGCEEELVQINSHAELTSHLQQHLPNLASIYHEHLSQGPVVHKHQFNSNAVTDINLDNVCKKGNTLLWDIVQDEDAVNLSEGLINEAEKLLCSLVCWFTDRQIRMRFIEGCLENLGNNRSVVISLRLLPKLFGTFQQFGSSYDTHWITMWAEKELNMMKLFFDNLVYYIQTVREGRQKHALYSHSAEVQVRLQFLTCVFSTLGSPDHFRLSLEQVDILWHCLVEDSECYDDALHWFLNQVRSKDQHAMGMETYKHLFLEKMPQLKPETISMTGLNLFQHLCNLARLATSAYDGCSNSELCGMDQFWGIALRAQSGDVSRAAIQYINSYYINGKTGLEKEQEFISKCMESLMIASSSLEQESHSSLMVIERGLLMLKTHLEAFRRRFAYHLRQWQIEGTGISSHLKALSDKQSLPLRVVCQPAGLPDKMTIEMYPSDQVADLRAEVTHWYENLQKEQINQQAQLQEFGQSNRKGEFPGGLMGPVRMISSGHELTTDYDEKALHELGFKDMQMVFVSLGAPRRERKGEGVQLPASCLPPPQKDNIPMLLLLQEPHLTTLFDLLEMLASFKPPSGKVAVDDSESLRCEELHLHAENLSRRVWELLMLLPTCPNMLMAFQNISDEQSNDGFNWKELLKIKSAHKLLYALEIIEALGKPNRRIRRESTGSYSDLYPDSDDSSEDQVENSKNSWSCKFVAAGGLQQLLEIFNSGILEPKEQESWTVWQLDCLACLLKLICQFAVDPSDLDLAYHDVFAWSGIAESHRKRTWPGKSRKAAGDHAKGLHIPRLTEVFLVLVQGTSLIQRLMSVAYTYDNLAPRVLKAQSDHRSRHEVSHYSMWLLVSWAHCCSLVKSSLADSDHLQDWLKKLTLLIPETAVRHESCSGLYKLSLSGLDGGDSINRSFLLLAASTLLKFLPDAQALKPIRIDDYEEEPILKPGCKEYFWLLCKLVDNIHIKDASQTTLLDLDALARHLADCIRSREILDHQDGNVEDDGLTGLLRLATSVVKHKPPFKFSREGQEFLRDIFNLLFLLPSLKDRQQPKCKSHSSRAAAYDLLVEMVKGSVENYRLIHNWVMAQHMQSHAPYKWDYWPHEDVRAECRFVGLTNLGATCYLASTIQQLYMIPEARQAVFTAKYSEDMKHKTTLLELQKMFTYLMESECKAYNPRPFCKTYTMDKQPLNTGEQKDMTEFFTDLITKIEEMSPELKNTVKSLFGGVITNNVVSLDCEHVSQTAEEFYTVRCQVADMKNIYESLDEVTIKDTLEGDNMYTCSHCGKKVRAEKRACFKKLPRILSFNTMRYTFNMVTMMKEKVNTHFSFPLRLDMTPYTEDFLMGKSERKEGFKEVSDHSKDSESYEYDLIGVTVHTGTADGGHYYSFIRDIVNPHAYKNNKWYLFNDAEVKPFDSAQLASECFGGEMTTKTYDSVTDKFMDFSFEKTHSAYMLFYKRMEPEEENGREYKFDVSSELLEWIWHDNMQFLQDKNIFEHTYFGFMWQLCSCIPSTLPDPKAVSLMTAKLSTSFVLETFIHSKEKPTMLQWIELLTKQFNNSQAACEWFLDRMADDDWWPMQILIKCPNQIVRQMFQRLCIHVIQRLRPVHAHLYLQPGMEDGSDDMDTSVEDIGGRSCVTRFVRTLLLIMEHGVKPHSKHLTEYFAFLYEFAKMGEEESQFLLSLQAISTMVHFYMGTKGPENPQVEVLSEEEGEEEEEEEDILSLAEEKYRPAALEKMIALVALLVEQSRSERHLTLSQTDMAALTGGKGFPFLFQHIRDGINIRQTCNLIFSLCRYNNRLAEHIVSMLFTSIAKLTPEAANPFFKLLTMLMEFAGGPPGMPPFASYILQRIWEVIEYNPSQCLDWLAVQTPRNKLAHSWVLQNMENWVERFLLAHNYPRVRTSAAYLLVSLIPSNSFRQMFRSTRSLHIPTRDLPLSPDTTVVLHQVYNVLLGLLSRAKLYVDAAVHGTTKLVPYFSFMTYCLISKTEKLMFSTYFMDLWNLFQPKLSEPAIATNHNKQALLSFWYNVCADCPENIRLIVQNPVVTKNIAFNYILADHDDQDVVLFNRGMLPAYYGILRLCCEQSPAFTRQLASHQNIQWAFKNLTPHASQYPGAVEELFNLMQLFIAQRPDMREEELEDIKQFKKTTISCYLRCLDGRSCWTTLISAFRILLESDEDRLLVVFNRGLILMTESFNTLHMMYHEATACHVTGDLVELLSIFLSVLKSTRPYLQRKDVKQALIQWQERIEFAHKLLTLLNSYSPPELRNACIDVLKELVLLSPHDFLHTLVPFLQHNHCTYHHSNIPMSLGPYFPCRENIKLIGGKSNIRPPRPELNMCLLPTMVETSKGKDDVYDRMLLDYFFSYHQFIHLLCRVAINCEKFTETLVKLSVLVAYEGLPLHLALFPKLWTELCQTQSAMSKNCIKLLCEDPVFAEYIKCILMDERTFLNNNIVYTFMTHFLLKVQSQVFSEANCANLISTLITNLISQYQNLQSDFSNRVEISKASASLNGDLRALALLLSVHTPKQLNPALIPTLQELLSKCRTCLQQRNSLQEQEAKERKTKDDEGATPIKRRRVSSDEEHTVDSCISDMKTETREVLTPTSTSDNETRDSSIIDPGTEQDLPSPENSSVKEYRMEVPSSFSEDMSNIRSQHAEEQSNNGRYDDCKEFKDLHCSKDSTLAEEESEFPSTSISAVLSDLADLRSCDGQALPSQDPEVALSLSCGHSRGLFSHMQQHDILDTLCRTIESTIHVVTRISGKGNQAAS
In short: (§1)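 Labelled DUBs from HEK293T lysate were NeutrAvidin-enriched, digested with LysC and trypsin, and run by diaPASEF LC-MS/MS. Before that, each 495 µg sample in Tris/CHAPS/IGEPAL buffer with protease inhibitors was treated in triplicate with fragment at 200 µM or vehicle for 3 h, then with Biotin-Ahx-Ub-VS at 0.5 µM final for 1 h. Values are average log2 ratios of fragment over vehicle by unpaired t-test, based on global-median-normalised Spectronaut label-free quantities from proteins with ≥2 unique peptides.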

USP36 = molecular target: T1, USP36 (UniProt Q9P275)
T1 sequence (whole entry): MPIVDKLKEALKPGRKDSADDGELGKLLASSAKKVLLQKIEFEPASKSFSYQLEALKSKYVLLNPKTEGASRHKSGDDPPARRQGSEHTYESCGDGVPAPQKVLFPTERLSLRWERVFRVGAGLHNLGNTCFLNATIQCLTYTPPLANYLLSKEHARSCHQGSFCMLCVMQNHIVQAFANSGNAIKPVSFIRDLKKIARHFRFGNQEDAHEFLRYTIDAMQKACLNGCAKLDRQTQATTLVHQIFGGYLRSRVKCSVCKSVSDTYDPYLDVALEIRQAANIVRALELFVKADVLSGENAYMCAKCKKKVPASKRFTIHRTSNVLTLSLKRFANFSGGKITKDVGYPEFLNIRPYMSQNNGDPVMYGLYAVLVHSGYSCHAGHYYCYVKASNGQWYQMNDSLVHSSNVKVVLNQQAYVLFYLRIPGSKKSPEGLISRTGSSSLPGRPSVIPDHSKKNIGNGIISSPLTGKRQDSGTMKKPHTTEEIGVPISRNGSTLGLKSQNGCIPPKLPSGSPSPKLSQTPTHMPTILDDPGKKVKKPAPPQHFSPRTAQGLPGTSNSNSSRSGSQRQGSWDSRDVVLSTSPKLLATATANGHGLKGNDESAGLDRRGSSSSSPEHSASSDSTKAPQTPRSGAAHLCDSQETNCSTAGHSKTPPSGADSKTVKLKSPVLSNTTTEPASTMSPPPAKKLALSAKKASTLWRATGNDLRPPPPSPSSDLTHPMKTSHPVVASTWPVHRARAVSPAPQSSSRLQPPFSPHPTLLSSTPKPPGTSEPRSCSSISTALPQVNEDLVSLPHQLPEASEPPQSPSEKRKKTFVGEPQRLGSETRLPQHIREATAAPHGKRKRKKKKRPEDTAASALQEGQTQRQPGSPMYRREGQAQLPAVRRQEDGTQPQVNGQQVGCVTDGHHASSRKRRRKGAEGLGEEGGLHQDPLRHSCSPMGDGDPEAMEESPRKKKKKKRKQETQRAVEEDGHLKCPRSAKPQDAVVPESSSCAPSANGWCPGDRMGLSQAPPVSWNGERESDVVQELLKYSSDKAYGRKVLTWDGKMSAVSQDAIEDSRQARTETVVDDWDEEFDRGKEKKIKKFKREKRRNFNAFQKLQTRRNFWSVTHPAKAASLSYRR
In short: as §1

USP38 = molecular target: T2, USP38 (UniProt Q8NB14)
T2 sequence (whole entry): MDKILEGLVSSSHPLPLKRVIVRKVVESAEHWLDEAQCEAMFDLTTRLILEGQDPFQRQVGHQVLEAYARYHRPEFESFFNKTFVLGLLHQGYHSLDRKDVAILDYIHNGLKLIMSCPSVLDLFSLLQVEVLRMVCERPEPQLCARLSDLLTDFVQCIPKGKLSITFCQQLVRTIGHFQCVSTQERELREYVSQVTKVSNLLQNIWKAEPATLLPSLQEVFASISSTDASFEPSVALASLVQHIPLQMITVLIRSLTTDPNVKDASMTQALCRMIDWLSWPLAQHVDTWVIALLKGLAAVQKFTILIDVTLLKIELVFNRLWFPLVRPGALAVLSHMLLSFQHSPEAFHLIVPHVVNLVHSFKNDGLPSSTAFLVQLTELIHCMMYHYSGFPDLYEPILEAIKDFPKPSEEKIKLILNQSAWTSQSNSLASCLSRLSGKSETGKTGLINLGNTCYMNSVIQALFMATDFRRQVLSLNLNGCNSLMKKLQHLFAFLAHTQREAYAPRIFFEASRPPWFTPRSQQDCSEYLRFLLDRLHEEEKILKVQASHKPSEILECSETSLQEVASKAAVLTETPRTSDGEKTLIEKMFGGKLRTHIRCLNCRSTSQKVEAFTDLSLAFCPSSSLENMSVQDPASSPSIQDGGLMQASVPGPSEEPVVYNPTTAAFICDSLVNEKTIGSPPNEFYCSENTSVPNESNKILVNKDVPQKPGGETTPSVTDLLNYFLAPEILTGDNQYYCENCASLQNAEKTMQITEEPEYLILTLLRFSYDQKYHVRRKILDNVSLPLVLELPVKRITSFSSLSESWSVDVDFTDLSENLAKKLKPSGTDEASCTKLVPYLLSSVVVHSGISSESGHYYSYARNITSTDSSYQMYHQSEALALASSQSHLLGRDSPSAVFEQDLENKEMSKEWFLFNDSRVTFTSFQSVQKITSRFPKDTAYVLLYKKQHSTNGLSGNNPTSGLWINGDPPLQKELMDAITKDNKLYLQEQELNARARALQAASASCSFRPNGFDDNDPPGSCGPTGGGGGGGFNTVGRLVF
In short: as §1

USP39 = molecular target: T3, USP39 (UniProt Q53GS9)
T3 sequence (whole entry): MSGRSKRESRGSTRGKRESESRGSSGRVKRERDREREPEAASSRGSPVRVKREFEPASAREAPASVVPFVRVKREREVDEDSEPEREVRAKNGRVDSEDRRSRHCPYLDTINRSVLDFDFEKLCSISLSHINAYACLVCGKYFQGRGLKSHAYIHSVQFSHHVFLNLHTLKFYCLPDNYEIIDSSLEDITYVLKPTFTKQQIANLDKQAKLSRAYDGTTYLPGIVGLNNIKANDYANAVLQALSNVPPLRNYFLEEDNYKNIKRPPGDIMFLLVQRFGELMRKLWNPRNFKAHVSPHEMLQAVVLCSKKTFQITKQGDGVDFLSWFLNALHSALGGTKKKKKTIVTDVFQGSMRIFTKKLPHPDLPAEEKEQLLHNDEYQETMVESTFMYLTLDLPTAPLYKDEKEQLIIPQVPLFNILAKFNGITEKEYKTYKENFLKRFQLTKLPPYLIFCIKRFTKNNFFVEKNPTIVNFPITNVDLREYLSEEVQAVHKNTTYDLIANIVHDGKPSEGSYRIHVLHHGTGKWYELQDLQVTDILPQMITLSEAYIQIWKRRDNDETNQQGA
In short: as §1

USP4 = molecular target: T4, USP4 (UniProt Q13107)
T4 sequence (whole entry): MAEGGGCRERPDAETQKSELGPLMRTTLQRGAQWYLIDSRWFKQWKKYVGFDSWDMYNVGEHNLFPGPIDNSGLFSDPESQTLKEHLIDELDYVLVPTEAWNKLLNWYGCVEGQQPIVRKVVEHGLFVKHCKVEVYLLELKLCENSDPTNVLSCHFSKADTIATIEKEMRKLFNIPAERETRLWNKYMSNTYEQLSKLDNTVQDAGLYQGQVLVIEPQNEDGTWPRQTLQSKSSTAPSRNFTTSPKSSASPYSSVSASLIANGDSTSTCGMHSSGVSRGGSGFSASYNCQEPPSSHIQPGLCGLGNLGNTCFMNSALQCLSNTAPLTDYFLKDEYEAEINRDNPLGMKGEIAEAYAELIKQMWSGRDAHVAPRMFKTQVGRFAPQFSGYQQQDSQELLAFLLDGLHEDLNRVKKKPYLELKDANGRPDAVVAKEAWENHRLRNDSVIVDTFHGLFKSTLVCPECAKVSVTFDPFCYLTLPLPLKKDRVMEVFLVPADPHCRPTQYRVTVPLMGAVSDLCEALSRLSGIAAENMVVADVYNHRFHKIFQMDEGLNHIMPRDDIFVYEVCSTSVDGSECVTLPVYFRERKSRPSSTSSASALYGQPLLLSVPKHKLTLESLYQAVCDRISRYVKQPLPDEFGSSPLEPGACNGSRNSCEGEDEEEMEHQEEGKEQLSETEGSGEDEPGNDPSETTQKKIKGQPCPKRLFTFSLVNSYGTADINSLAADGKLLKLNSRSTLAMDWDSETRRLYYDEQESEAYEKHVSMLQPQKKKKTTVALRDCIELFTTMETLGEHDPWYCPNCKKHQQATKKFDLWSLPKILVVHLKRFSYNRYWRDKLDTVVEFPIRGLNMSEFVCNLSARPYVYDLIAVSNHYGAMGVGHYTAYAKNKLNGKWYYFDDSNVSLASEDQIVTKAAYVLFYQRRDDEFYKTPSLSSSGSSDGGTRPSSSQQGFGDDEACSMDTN
In short: as §1

Measured: log2 ratio of Biotin-Ahx-Ub-VS probe labelling

CC(NC(=O)CCl)c1noc(Cc2ccccc2)n1 (stereo not given)
inactive: USP34 -0.0517 | USP36 -0.338 | USP38 -0.21 | USP39 -0.245 | USP4 -0.142
